# Data: PMC10943123
# What was measured:
# [1] = target: Nuclear cap-binding protein subunit 1 (UniProt Q09161); assay: cross-linking mass spectrometry
# [2] = target: Cell division cycle 5-like protein (UniProt Q99459); assay: cross-link between two proteins; cross-linking mass spectrometry
# [3] = target: Pre-mRNA-processing-splicing factor 8 (UniProt Q6P2Q9); assay: as above
# [4] = target: Small nuclear ribonucleoprotein-associated proteins B and B' (UniProt P14678); assay: as above
# [5] = target: Splicing factor 3A subunit 2 (UniProt Q15428); assay: as above
# Splicing factor 3A subunit 2, sequence (Q15428 whole entry): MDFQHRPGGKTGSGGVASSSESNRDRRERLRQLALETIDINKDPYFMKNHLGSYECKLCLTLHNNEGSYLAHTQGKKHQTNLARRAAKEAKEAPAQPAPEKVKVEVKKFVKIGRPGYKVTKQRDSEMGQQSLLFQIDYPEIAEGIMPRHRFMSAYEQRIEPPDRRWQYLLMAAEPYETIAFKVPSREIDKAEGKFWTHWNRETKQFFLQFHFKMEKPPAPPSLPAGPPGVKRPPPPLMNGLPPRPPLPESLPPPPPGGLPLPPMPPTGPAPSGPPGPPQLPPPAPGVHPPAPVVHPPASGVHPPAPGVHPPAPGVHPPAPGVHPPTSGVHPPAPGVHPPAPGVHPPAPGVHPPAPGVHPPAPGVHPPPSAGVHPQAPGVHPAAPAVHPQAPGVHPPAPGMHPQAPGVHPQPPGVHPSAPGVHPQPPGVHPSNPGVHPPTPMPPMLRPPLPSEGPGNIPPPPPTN
# [6] = target: U6 snRNA-associated Sm-like protein LSm4 (UniProt Q9Y4Z0); assay: as above
# U6 snRNA-associated Sm-like protein LSm4, sequence (Q9Y4Z0 whole entry): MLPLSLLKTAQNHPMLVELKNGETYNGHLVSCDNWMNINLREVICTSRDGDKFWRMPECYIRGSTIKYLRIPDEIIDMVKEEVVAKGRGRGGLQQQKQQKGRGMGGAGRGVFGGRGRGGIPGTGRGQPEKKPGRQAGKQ
# [7] = target: U6 snRNA-associated Sm-like protein LSm6 (UniProt P62312); assay: as above
# U6 snRNA-associated Sm-like protein LSm6, sequence (P62312 whole entry): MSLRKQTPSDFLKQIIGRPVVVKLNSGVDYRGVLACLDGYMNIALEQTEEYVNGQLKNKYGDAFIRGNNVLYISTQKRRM
# [8] = target: WD repeat-containing protein 70 (UniProt Q9NW82); assay: as above
# WD repeat-containing protein 70, sequence (Q9NW82 whole entry, the tested form may be a part): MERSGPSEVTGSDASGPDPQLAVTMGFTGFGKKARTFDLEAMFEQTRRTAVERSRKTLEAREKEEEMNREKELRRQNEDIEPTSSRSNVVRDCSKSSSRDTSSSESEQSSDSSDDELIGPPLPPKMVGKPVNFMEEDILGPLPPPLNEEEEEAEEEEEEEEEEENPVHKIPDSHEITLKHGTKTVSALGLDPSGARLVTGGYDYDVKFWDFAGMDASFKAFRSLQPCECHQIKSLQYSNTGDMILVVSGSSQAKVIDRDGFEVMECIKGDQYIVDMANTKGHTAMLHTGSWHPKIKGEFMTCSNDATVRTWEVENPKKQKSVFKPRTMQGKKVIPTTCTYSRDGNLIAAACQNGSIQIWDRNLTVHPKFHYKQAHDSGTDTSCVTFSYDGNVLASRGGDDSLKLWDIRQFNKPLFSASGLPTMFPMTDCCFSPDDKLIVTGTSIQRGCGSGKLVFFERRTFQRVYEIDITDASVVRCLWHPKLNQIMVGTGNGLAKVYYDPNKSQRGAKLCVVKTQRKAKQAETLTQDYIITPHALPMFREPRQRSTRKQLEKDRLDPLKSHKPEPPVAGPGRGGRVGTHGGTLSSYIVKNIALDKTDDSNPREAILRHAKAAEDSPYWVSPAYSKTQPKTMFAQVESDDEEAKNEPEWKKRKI
# [9] = target: WW domain-binding protein 4 (UniProt O75554); assay: as above
# WW domain-binding protein 4, sequence (O75554 whole entry, the tested form may be a part): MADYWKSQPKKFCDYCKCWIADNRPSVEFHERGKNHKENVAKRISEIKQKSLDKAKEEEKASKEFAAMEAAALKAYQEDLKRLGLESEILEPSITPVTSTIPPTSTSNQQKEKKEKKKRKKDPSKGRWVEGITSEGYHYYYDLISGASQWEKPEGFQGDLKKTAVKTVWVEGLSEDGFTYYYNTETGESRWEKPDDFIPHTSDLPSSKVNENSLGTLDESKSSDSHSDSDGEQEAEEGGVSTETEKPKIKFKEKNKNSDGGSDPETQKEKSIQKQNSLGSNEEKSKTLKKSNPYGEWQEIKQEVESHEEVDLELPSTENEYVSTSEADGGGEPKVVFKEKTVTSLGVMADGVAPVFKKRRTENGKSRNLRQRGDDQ
# [10] = target: Zinc finger CCCH domain-containing protein 18 (UniProt Q86VM9); assay: as above
# Zinc finger CCCH domain-containing protein 18, sequence (Q86VM9 whole entry, the tested form may be a part): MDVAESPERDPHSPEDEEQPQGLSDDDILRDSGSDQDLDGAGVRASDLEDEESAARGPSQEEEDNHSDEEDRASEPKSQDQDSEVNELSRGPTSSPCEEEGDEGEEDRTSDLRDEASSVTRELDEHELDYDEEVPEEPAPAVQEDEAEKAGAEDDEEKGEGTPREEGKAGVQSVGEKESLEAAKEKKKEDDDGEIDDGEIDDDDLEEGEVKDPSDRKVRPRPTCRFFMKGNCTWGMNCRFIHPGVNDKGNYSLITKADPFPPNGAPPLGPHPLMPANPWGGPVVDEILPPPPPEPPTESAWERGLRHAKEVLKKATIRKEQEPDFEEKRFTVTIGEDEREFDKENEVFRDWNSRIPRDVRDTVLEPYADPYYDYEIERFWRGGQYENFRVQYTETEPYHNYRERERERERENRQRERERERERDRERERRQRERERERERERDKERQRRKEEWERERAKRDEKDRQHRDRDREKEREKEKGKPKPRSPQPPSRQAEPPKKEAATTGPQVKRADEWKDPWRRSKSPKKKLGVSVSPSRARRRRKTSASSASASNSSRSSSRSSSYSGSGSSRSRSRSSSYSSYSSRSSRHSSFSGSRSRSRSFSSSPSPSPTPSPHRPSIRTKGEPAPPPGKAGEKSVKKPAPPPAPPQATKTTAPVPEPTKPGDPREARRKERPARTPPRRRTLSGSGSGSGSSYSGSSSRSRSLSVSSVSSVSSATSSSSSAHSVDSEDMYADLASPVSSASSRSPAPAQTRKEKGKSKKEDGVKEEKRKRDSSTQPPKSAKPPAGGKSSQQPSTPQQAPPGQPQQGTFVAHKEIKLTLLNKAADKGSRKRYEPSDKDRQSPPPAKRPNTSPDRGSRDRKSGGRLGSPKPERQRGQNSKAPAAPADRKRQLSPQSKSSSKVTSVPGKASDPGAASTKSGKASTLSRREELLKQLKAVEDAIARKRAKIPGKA
# [11] = target: Cell division cycle 5-like protein (UniProt Q99459); assay: cross-link between two proteins; cross-linking mass spectrometry; other
# Cell division cycle 5-like protein, sequence (Q99459 whole entry): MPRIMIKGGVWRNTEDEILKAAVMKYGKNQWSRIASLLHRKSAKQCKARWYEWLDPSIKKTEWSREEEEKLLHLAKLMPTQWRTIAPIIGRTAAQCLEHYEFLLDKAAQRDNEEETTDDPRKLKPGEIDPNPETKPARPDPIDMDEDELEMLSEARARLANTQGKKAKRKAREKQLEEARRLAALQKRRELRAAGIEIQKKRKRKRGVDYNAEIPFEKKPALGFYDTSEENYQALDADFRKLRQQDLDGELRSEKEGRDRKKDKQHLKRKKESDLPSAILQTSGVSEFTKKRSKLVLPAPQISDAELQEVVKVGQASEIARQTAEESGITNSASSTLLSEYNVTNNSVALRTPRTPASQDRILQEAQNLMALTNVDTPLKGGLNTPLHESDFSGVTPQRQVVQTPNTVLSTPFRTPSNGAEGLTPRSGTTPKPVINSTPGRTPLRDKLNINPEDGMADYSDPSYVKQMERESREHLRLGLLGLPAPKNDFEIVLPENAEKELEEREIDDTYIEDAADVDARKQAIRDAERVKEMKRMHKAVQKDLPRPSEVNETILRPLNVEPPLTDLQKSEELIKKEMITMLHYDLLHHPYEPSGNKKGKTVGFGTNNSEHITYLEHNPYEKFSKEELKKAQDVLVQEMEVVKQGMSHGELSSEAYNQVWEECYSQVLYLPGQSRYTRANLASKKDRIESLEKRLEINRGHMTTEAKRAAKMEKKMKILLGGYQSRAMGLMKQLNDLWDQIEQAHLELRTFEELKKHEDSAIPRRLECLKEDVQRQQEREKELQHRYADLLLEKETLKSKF
# Peptidyl-prolyl cis-trans isomerase H, O43447, sequence (O43447 whole entry): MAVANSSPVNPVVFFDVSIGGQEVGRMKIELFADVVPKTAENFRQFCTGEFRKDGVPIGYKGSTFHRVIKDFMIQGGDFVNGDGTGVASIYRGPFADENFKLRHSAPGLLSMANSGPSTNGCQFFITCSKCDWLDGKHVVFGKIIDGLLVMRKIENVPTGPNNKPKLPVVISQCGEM
# Nuclear cap-binding protein subunit 1, sequence (Q09161 whole entry): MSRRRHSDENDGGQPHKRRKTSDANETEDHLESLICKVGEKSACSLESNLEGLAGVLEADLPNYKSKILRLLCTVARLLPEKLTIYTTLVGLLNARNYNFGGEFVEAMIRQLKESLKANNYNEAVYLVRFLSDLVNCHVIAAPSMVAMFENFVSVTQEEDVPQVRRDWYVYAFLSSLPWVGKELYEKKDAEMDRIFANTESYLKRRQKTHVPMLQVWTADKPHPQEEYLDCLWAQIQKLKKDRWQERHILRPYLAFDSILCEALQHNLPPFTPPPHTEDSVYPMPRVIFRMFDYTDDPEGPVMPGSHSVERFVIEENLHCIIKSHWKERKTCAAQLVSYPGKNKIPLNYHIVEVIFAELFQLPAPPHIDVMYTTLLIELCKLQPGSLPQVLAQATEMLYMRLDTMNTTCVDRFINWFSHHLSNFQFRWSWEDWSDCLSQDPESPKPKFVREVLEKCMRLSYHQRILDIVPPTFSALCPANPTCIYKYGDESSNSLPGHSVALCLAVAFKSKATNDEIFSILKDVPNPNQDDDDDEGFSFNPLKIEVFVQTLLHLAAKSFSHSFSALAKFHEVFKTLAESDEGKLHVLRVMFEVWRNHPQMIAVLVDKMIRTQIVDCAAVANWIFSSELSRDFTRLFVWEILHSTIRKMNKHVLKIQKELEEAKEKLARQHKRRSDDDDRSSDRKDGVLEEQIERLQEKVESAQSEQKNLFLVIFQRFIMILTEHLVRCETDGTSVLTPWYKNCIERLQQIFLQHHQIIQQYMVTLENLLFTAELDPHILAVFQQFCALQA
substance,measurement,setting,value
"Nuclear cap-binding protein subunit 2, P52298",listed as a hit,[1],yes
"U5 small nuclear ribonucleoprotein 40 kDa protein, Q96DI7",listed as a hit,[2],yes
"Thioredoxin-like protein 4A, P83876",listed as a hit,[3],yes
"U2 small nuclear ribonucleoprotein B'', P08579",listed as a hit,[4],yes
"Splicing factor 3B subunit 4, Q15427",listed as a hit,[5],yes
"U6 snRNA-associated Sm-like protein LSm7, Q9UK45",listed as a hit,[6],yes
"U4/U6 small nuclear ribonucleoprotein Prp3, O43395",listed as a hit,[7],yes
"Pre-mRNA-processing factor 17, O60508",listed as a hit,[8],yes
"Peptidyl-prolyl cis-trans isomerase H, O43447",listed as a hit,[9],yes
"Nuclear cap-binding protein subunit 1, Q09161",listed as a hit,[10],yes
"U5 small nuclear ribonucleoprotein 200 kDa helicase, O75643",listed as a hit,[11],yes
